Measured values from PubChem BioAssay AID651821 (The Scripps Research Institute Molecular Screening Center, 2012).
The whole screen tested about 370,000 compounds, of which about 4,700 (1.3%) were called active. The list comes from a sample in which actives are over-represented; it also holds similar structures and randomly drawn compounds. Unmarked numbers belong to inactive results.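 How the source made its calls: active means inhibition above the plate cutoff, the mean of all test compounds on that plate plus 3 SD (cut at about 35% in these data); inactive means the rest.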

Assay: binders of r(CAG) RNA repeats, primary screen, biochemical, fluorescence (AID 651821);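 further: 0% = DMSO alone and 100% = 100 µM mitoxantrone as full dye displacement; higher means more dye released from RNA so lower well fluorescence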
Conditions: r(CAG) RNA repeat, TO-PRO-1 dye displacement fluorescence; at 3 µM; hits give high values

For CCCC1=Nc2cc(C(=O)NCc3ccco3)ccc2Sc2ccccc21, which inhibition is on record?
The inhibition was 2.23%.

With O=C(NCCOc1ccccc1F)Nc1ccc(Br)cc1 as the compound, how does the inhibition read?
Its inhibition is 5.19%.

With Cc1ccccc1CS(=O)(=O)Cc1ccc(C(=O)Nc2ccc(Cl)cc2)o1 as the compound, how does the inhibition read?
Its inhibition is 6.61%.

Which inhibition does the source give for COc1ccc(Cl)cc1-n1c(=S)sc2c(=O)n(-c3ccc(F)cc3)c(SCC(=O)O)nc21 here?
The inhibition was 40.9% (active).

Which inhibition does the source give for O=C(O)c1ccc(N/N=C/c2cn(-c3ccccc3)nc2-c2cccs2)cc1 here?
The inhibition was 70.5% (active).

With C=CCSc1nnc(N2C(=O)C(O)=C(C(=O)c3ccco3)C2c2ccc(F)cc2)s1 (stereo not drawn) as the compound, how does the inhibition read?
Its inhibition is 18.7%.

With Cc1ccc(OCc2nnc(SC/C=C/c3ccccc3)n2Cc2ccco2)cc1 as the compound, how does the inhibition read?
Its inhibition is 5.16%.

Which inhibition does the source give for Cc1cc(C(=O)Nc2ccc(C)c(S(=O)(=O)N3CCOCC3)c2)c2ccccc2n1 here?
The inhibition was 5.4%.

For O=C(O)c1ccc(/C=C2\SC(=S)N(NC(=O)c3ccc(Br)cc3)C2=O)cc1, which inhibition is on record?
The inhibition was 34.9% (active).

Which inhibition does the source give for Cc1cc2nc3c(=O)[nH]c(=O)nc-3n(C[C@H](O)[C@H](O)[C@H](O)CO)c2cc1C here?
Its inhibition is -477%.

With Cc1ccc(CN2CCCCC(NC(=O)C3CCCCC3)C2=O)cc1 (stereo not drawn) as the compound, how does the inhibition read?
The inhibition was -0.58%.

With Cc1ccc(S(=O)(=O)N2[C@@H](c3ccccc3F)C(C(=O)O)=CC[C@H]2c2ccc(Cl)cc2)cc1 as the compound, how does the inhibition read?
The inhibition was 60.2% (active).

With CC(C)NC(=O)/C(C#N)=C\c1ccc(N(C)C)c(Br)c1 as the compound, how does the inhibition read?
Its inhibition is -7.35%.

With Cc1ccc(C2NC(C(=O)O)CS2)cc1 (stereo not drawn) as the compound, how does the inhibition read?
The inhibition was 0.84%.

For CN(C)Cc1ccc(F)cc1Sc1cc(Cl)ccc1Cl, which inhibition is on record?
Its inhibition is -7.65%.

With CCCc1cc(=O)[nH]c(SCC(=O)N2C(C)CCCC2C)n1 (stereo not drawn) as the compound, how does the inhibition read?
Its inhibition is -1.93%.

Which inhibition does the source give for COC(=O)C1=C(C)N(Cc2ccc(C(F)(F)F)cc2)C(=NCc2ccccc2)NC1c1ccccc1C(F)(F)F (stereo not drawn) here?
The inhibition was 1.95%.

Which inhibition does the source give for Cc1ccc(CSCC(N)C(=O)O)cc1 (stereo not drawn) here?
The inhibition was 5.4%.

With CC(=O)Nc1ccc(S(=O)(=O)Nc2ccc(-c3ccc4nnc(C)n4n3)cc2)cc1 as the compound, how does the inhibition read?
The inhibition was 6.21%.

With CCOC(=O)N1CCN(C(=O)C[C@@H]2C(=O)N(CCc3ccc(Cl)cc3)C3=CCCC[C@]32C(=O)OCC)CC1 as the compound, how does the inhibition read?
Its inhibition is 3.44%.

For O=C(NCC1COc2ccccc2O1)c1ccc(NC(=O)c2cc(F)ccc2F)cc1 (stereo not drawn), which inhibition is on record?
The inhibition was 4.71%.

For O=C(NCc1cccs1)C1CCCN(S(=O)(=O)c2ccc([N+](=O)[O-])cc2)C1 (stereo not drawn), which inhibition is on record?
Its inhibition is 1.56%.

For O=C(CSc1nnc(COc2ccccc2)n1-c1ccc(Cl)cc1)Nc1ccc2c(c1)OCO2, which inhibition is on record?
The inhibition was 5.42%.

With Cc1c(CC(=O)NCC(=O)NCC(=O)O)c(=O)oc2cc3oc4c(c3cc12)CCCC4 as the compound, how does the inhibition read?
The inhibition was 11.3%.

Which inhibition does the source give for CCOc1cc(C)ccc1OCc1nnc(SCC(=O)Nc2cccc(C(=O)O)c2)n1-c1ccccc1 here?
Its inhibition is 42% (active).

Which inhibition does the source give for COc1ccc(OC)c(NC(=O)CSc2nc(N)c(-c3ccccc3)c(=O)[nH]2)c1 here?
Its inhibition is 4.81%.

With Cc1nn2c(c1-c1ccccc1)N=C(c1ccco1)CC2c1ccccc1 (stereo not drawn) as the compound, how does the inhibition read?
Its inhibition is 11.8%.

For COc1cccc(NC(=O)COC(=O)c2ccc3ccccc3n2)c1, which inhibition is on record?
Its inhibition is 7.26%.

For Nc1[nH]c(C(=O)c2ccc(Br)cc2)c(-c2ccc3c(c2)OCO3)c1C(=O)NCCc1c[nH]c2ccccc12, which inhibition is on record?
The inhibition was 14.8%.

Which inhibition does the source give for Cc1ccc(NC(=O)CSc2sc3c(O)cc(=O)[nH]c3c2C#N)cc1C here?
Its inhibition is 40.4% (active).

With O=C(N/N=C/c1cc(Cl)cc([N+](=O)[O-])c1O)C(O)(c1ccccc1)c1ccccc1 as the compound, how does the inhibition read?
The inhibition was 75.8% (active).

Which inhibition does the source give for O=C(NS(=O)(=O)c1cccs1)[C@H]1O[C@@H](n2ccc(=O)[nH]c2=O)[C@H](O)[C@@H]1O here?
The inhibition was 1.16%.

For O=C(COC(=O)CSc1nnc(-c2ccc(Cl)cc2)o1)Nc1cc(Cl)cc(Cl)c1, which inhibition is on record?
The inhibition was 3.94%.

With O=c1c(-c2ccc3c(c2)OCCO3)c(C(F)(F)F)oc2cc(O)cc(O)c12 as the compound, how does the inhibition read?
Its inhibition is 22.9%.

For C/C=C/C(=O)OCC(=O)Nc1ccc(F)cc1Cl, which inhibition is on record?
Its inhibition is 4.85%.

For CCOC(=O)c1csc(NC(=O)Nc2cccc(OC)c2)n1, which inhibition is on record?
The inhibition was 61.3% (active).

Which inhibition does the source give for O=C(NCc1ccccc1)[C@H]1CCCN1C(=O)[C@H]1CCCN1C(=O)N1CCOCC1 here?
The inhibition was -0.04%.

Which inhibition does the source give for COc1ccccc1CCn1cnc(-c2ccccc2)c1C(C)C here?
The inhibition was -1.16%.

For COc1ccc(OC)c(NC(=O)CSc2nc(-c3ccccc3)cc(=O)[nH]2)c1, which inhibition is on record?
The inhibition was 37.5% (active).

With Cc1ccc(C)c(CN2CCC(CNC(=O)C3CCCN(c4ncnc5c4nc4n5CCCCC4)C3)CC2)c1 (stereo not drawn) as the compound, how does the inhibition read?
The inhibition was -1.34%.

For CCCCCCCCN1C(=O)[C@@H](CC(=O)NCc2ccc(C)o2)C[C@@]2(C(=O)OC)C1=C[C@H](C(C)(C)C)O[C@@H]2C, which inhibition is on record?
Its inhibition is 1.42%.

Which inhibition does the source give for CN(C)[C@H]1CCN(c2cccc3c2S(=O)(=O)N2CC[C@H](C2)O3)C1 here?
The inhibition was 1.39%.

With N#Cc1c(NC(=O)C2CC(Cl)=CCC2C(=O)O)sc2c1CCCCC2 (stereo not drawn) as the compound, how does the inhibition read?
Its inhibition is 42.8% (active).
